From PubChem BioAssay
This excerpt belongs to a sample that is enriched for hits.
hDAT+cocaine: modulates human dopamine transporter uptake under cocaine; LLC-PK1 hDAT cells, [14C]-dopamine uptake with cocaine IC80; actives deviate in either direction; B-score at 10 µM; 1.3% of 110,000 active;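 active = Z score or B-score, a plate-position-corrected score, falls beyond the plate's 99.7% confidence bounds, in either direction; inactive = both scores lie inside the 99.7% bounds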;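 also: scored against the spread of the other compound wells on the same plate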
TNAP act mid DEA: activators of human TNAP at intermediate phosphate acceptor; P05186; purified TNAP, CDP-star luminescence, 100 mM DEA, 30 min; hits give high values; scale: 0 levamisole-inhibited, 1 vehicle-only enzyme; activation factor at 20 µM; 64,000 tested, under 10 active;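 active = activation factor of at least 2 at 20 µM, relative to controls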
D1 allo mod: D1 dopamine receptor (human) allosteric modulation | P21728 | HEK293 D1, CRE-luciferase, dopamine EC30 potentiation; actives deviate in either direction | B-score at 10 µM | 5.9% of 58,000 active | AID 641;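 active = luminescence count or its row- and column-corrected plate score outside the 99.7% band of the plate's sample wells, on either side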
Candida biofilm: kills Candida albicans biofilms; AID 834; C. albicans biofilm + clotrimazole, Alamar Blue; inhibition, % at 6 µM; 0.14% of 85,000 active;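 active = inhibition above 20%; inactive = inhibition below 20%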;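 also: preformed 24 hr biofilms exposed to compound for 48 hr; 0% = biofilm without compound and 100% = blank killed by clotrimazole plus chlorhexidine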
HePTP inh: blocks human HePTP tyrosine phosphatase. P35236. recombinant HePTP phosphatase activity, OD absorbance. inhibition, % at 20 µM. 0.64% of 110,000 active. AID 521; in the data active = inhibition above about 50%;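 also: plate controls were vehicle for no effect and reference inhibitor for full effect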
Target sequence (P35236 whole entry, looked up): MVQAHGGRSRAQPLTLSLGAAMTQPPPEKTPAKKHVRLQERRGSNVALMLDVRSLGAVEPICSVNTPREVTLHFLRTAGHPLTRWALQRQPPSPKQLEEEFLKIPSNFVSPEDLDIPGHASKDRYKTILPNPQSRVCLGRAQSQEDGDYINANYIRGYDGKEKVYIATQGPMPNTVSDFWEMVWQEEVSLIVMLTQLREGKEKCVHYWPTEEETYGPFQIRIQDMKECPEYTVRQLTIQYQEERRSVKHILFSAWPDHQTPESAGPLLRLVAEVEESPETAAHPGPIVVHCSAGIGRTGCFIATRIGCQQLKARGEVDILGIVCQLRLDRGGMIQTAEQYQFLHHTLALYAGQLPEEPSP
PLAP activator: human PLAP activation | P05187 | purified PLAP enzyme, luminescent substrate read-out; hits give high values | activation fold at 20 µM | 1.2% of 96,000 active | AID 696; in the data active = activation fold above about 2
The depositor's hits bear a star; / = no result shown.

SMILES	hDAT+cocaine	TNAP act mid DEA	D1 allo mod	Candida biofilm	HePTP inh	PLAP activator
O=[N+]([O-])c1cc([N+](=O)[O-])c2oc(-c3ccccc3)c(Br)c2c1O	/	/	/	/	104*	/
Cc1cnn(C(=S)NCC2CCCO2)c1 (stereo not drawn)	-0.72	1	0.7	4	4	2.1*
O=C(Cc1ncn[nH]1)NCCc1ccccc1	-0.026	0.9	/	4	2	2.4*
CC1=C(C#N)c2nc(N)c(C#N)c(C)c2/C1=C\c1ccc(-c2cccc([N+](=O)[O-])c2)o1	/	/	/	/	-2	/
CCCc1nc2oc3c(NCCN(C)C)ncnc3c2c2c1CCCC2	-0.93	0.9	3.2*	7	7	1.7
CC1=CC(C)(C)N2C(=O)C3(C(C#N)=C(N)Oc4cc(O)ccc43)c3c(C)c(C)cc1c32 (stereo not drawn)	2.6*	/	/	1	/	1.3
O=C(NCCCNc1ccc([N+](=O)[O-])cc1)c1ccc(Cl)cc1Cl	/	/	/	/	4	/
CCc1ccc2nc(Nc3nc(COC)cc(=O)[nH]3)nc(C)c2c1	0.13	/	/	/	/	2.5*
CCn1nc(C)c(Cc2c(C)nn(CC)c2C)c1C	/	/	/	/	104*	/
COc1ccc(C(=O)Nc2cccc(C)c2)cc1	0.91	0.9	-3.5*	8	3	0.9
O=C(NC1=NCCS1)c1csc2ccccc12	2.6	1	-0.92	4	9	1
CCCCNc1oc(-c2cccs2)nc1S(=O)(=O)c1ccccc1	1.5	/	/	5	/	0.9
O=C(C1CC1)N1CCN(C(c2ccccc2)c2ccccc2)CC1	0.16	/	/	41*	/	1.7
CCn1c(SCC(=O)NNC(=O)Cc2ccccc2)nnc1-c1ccccc1	-0.0041	/	/	/	/	2.4*
CN(C)c1nc(Oc2ccc(=O)[nH]n2)nc(N2CCOCC2)n1	0.49	/	/	6	/	0.8
O=c1c2cc(N3CCOCC3)ccc2[nH]c(=S)n1CCCN1CCCCCC1	0.22	0.9	-0.31	3	1	1.7
N#Cc1c(N)oc(-c2ccco2)c1-c1ccco1	-0.11	0.9	19*	6	6	0.9
CCOc1ccccc1N1CCN(C(=O)COc2ccc(Cl)cc2C)CC1	/	/	/	/	8	/
COCCCNC(=O)CN(c1cccc(OC)c1)S(=O)(=O)c1ccccc1	/	/	/	/	4	/
O=C(Nc1ccc2c(c1)OCO2)c1ccc2nc[nH]c2c1	-1.9*	/	/	-2	/	2*
CCn1c(=N)c(C(=O)NC)cc2c(=O)n3cccc(C)c3nc21	/	0.9	-1.2	3	6	0.8
CC(=O)c1cccc(-n2nnnc2SCC(=O)Nc2cccc(NC(=O)c3ccco3)c2)c1	0.028	0.9	0.026	4	6	1.5
COc1ccc(-c2n[nH]c(C)c2-c2cc(OC)ccc2O)cc1	-0.14	/	/	4	/	2*
O=C(c1ccc(Cl)cc1)c1ccc2c(c1)OCCCO2	/	/	/	/	-15	/
CCNC(=S)Nc1ccc(Oc2ccccc2)cc1	-2.7*	/	/	/	/	/
SMILES	hDAT+cocaine	TNAP act mid DEA	D1 allo mod	Candida biofilm	HePTP inh	PLAP activator
CCOc1ccc(/C=C2/SC(=O)N(CN3CCOCC3)C2=O)cc1	/	/	/	/	-1	/
O=C1c2cccc3c(Br)ccc(c23)C(=O)N1Oc1ccc([N+](=O)[O-])cc1[N+](=O)[O-]	/	/	/	/	-5	/
Cc1cccc(C(=O)N2CCN(c3ccc(C(F)(F)F)cn3)CC2)c1C	0.46	/	/	2	/	2.1*
COC(=O)c1ccccc1Nc1cc(C)nc2nc(C)nn12	/	0.9	0.42	9	4	/
Cc1oc(-c2ccc(Cl)cc2)nc1CN1CCC(C(=O)N2CCc3ccccc3C2)CC1	2.6*	1	-0.63	8	8	1.5
O=c1oc(-c2ccccc2Cl)nc2ccc(-c3ccc4nc(-c5ccccc5Cl)oc(=O)c4c3)cc12	/	/	/	/	1	/
Cc1cccc(N2C(=O)NC(=O)/C(=C\c3ccc(OCc4cccc(C(=O)O)c4)cc3)C2=O)c1	/	/	/	/	-7	/
Cc1ccc(C)n1-c1ccc(OCC(=O)O)cc1	/	/	/	/	104*	/
CCCCN1C(=O)/C(=C\c2ccc(N(CC)CC)cc2)SC1=S	/	/	/	/	4	/
COc1ccc2c(Cl)c(C(=O)NN)sc2c1	0.86	/	/	/	/	1
CCOC(=O)C1=NN(c2ccc(OC)cc2)C(c2ccccc2)CC1=O (stereo not drawn)	-8.6*	/	/	1	/	/
